Source: PubChem
HCMV antiviral – inhibitors of human cytomegalovirus. activity change, negative = inhibition, % at 57.5 µM. AID 1259415. 4.5% of 410,000 active. HFF cells, HCMV-luciferase reporter, 72 h; stronger effect = lower value; in the data active = activity change below about -60%; inconclusive = no clear call, values can overlap the other calls; inactive = above about -39%
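Two-dose cell screen: HFF monolayers treated with compounds and infected with luciferase-expressing HCMV at 1 PFU/cell, 72 h at 37C, then lysed for luciferase measurement.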
Shiga toxin inh – inhibitors of Shiga toxin in Vero cells; Vero cells, Shiga toxin protein synthesis inhibition reporter; inhibition, % at 38.7 µM; 9.2% of 290,000 active; in the data active = inhibition mostly above about 28%, no sharp cut-off; inactive = mostly below about 43%
Pf growth 48h – inhibits P. falciparum growth in the first generation, 48 h. P. falciparum luciferase growth in erythrocytes, 48 h. Potency, µM (titrated, usually from 28.7 µM), actives largely listed as inhibitors. 5.9% of 310,000 active. AID 504832
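In quantitative HTS format, infected erythrocytes bearing luciferase-reporter parasites were treated for a single generation at 37 C. Luminescence after adding detection reagent served as the growth measure.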
HCV inhibitor – HCV inhibition | 3.4% of 340,000 active | AID 651820 | Huh7.5.1 HCVcc-Cre infection, luciferase reporter, 44 h | Potency, µM (doses to about 41.8 µM), usual class: inhibitors
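After 44 h co-culture of compound, cells and HCVcc-Cre (~0.5 moi), substrate is added for 15 min at room temperature and luciferase measured over 15 sec. Cells were seeded at 1,000/well and pre-cultured 4 h.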
CHX counter – counter-screen hit for Shiga toxin inhibitors, cycloheximide; cell reporter, cycloheximide protein synthesis inhibition counterscreen; max response, %; 12% of 300,000 active; AID 2314; in the data active = max response mostly above about 13%, no sharp cut-off; inactive = mostly below about 14%; also: read at 38.3 µM for the half of the compounds with a filed dose
Pf growth 96h – P. falciparum growth inhibition at 96 hour, primary screen for plastid delayed-death inhibitors. P. falciparum luciferase reporter growth, 96 h. Potency, µM (highest dose often 28.7 µM), actives largely listed as inhibitors. 6.9% of 320,000 active. AID 504834
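Compounds incubated with erythrocytes infected by luciferase-expressing P. falciparum (2% hematocrit, 0.05% parasitemia final) for 96 hours, 37 C in 5% CO2. Growth inhibition scored as decreased luciferase luminescence.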
Numbers stand for hits; i = inactive; ? = inconclusive; nt = not tested or not shown; + = active, no number; ! = a repeat was not active; [ ] = dose if it differs, or a comment. In the library only some 21% were active in any assay of this set; here they are far more common. Unless noted, calls follow the shape of the dose curve; as a rule, active = well fitted inhibition curve with a large enough effect; inconclusive = small, poorly fitted or top-dose-only effect, or another doubt; inactive = no such curve, though single readings can be large or run the other way.

SMILES	HCMV antiviral	Shiga toxin inh	Pf growth 48h	HCV inhibitor	CHX counter	Pf growth 96h
COc1ccc(C(=O)CCc2ccccc2)cc1	?	117	nt	11µM	43	?
CCOC(=O)c1c(C)[nH]c(C)c1C(=O)COC(=O)/C=C/c1ccc(OC(F)F)cc1	i	i	?	31.6µM	i	?
O=C1CCC(/C=C/c2ccccc2)=NN1Cc1ccccc1	i	i	i	i	i	i
O=C(NCCc1ccccc1)c1cccc([N+](=O)[O-])c1	i	+	i	i	82.2	i
Cc1ccc(O)c(-c2cc(C(=O)NCc3ccncc3)[nH]n2)c1	i	i	2.9µM	i	i	4.1µM
COc1ccc(C(=O)COC(=O)CCCn2c(=O)oc3ccccc32)cc1	i	i	i	i	i	i
CC(=O)c1cccc(NC(=O)CCn2c(=O)oc3ccccc32)c1	i	i	i	i	i	i
COC(=O)N/N=C/c1cc(C)n(-c2cccc3ccccc23)c1C	i	i	7.38µM	i	i	14.7µM
COC(=O)c1ccc(C)c(NC(=O)c2nn(C)c(=O)c3ccccc23)c1	i	i	?	i	i	13µM
COc1ccc(NC(=O)CN(C)C(=O)c2ccc3ccccc3c2)cc1	i	nt	i	i	nt	i
CC(C)C(NS(=O)(=O)c1ccc2c(c1)C(C)(C)C(=O)N2C)C(=O)NCc1ccccc1Cl (stereo unspecified)	i	i	?	i	i	i
O=C(CCN1C(=O)/C(=C\c2ccccc2)SC1=S)NNC(=O)c1ccncc1	i	i	i	i	i	i
COc1ccc(-n2c3c(c(=O)[nH]c2=O)C(NS(=O)(=O)c2ccc(Cl)cc2)(C(F)(F)F)C(=O)N3)cc1 (stereo unspecified)	i	i	?	i	i	?
COc1ccc(C2=NN(C(=O)c3ccccc3)C(c3ccc(OC)c(OC)c3)C2)c(OC(C)=O)c1 (stereo unspecified)	i	i	11.7µM	nt	i	10.4µM
CCNC1=C(Cl)C(=O)c2ccccc2C1=O	i	i	nt	?	i	i
Cc1cc(C)c(C)c(S(=O)(=O)NCCCN2CCCC2=O)c1C	?	i	i	i	i	i
Cc1ccccc1C1=C/C(=C(\SS/C(C(=O)c2ccc(OCC(=O)O)c(Cl)c2Cl)=C2\C=C(c3ccccc3C)SS2)C(=O)c2ccc(OCC(=O)O)c(Cl)c2Cl)SS1	i	nt	nt	?	nt	nt
CCSc1ccccc1C(=O)Nc1nc2ccccc2c(=O)[nH]1	?	i	i	?	i	i[5.75 µM]
CSc1ccc(CCNC(=O)c2ccc(-c3nc(COc4ccccc4)c(C)o3)cc2)cc1	i	nt	nt	nt	nt	nt
O=C(Cc1ccc(Cl)cc1)Nc1ccccc1Sc1ccccc1	?	i	i	?	i	?
O=C(Nc1cccc([N+](=O)[O-])c1)c1ccc(CSc2ccccc2)cc1	i	i	i	i	i	i
CCOc1ccc(S(=O)(=O)NCCC(=O)N2CC=C(c3ccccc3)CC2)cc1	?	nt	9.3µM	22µM	nt	?
Cc1ccc(NC(=O)c2cc(-c3ccccc3O)n[nH]2)cc1Cl	i	i	?	i	i	?
O=C1CN=C(c2ccccc2)c2oc3ccc(Br)cc3c2N1	i	i	i	i	i	i
CC1=C(C(=O)OCc2ccccc2)C(/C=C/c2ccccc2)NC(=S)N1 (stereo unspecified)	i	i	?	8.9µM	i	?
SMILES	HCMV antiviral	Shiga toxin inh	Pf growth 48h	HCV inhibitor	CHX counter	Pf growth 96h
Cc1ccc(/C=C/C(=O)CCC(=O)O)cc1	i	64	i	i	35	i
OC(CNCc1ccc(F)cc1)(c1ccc(F)cc1)c1ccc(F)cc1	i	i	?	?	i	13µM
COc1ccccc1C(=O)Nc1cccnc1	i	i	i	i	i	i
COc1ccc(OCC(=O)Nc2ccccc2N2CCN(C)CC2)cc1	i	i	i	i	i	i
CN(CCCC1CCCC1)C(=O)CCc1nnc(-c2ccccc2)o1	i	53	i	i	32	i
Clc1ccc(-c2cn3cc(Cl)ccc3n2)cc1	i	74	nt	i	42	i
COc1ccc(-c2oc3ccc(N4CCOCC4)cc3c2C#CC2(O)CCCCC2)cc1	i	nt	nt	10µM	nt	nt
COc1ccc(/C(N)=N/OC(=O)CCc2ccccc2)cc1	i	93	i	i	52	i
COc1ccccc1NC(=O)N1CCN(c2ccc3nnc(-c4ccc(F)cc4)n3n2)CC1	-76.5!	i	?	i	i	?
CC(C)(C)c1ccc(COC(=O)Nc2ccc(F)cc2)cc1	i	35.2	i	i	19.2	?
COc1cc(OC)c(C(=O)O/N=C(\N)c2ccccn2)cc1OC	i	78.4	i	i	14.4	i
CCCc1cc(=O)[nH]c(SCC(=O)Nc2cccc(S(=O)(=O)N3CCOCC3)c2)n1	i	nt	?	i	nt	?
CCc1nnc(N2C(=O)c3ccccc3C2(O)c2ccccc2)s1 (stereo unspecified)	i	i	i	i	i	i
Brc1ccc(-c2nnc3ccc(N4CCN(c5ccccc5)CC4)nn23)cc1	nt	i	?	i	i	11.7µM
CCCCCC1=CCC/C1=N\NC(=O)c1ccc2c(c1)OCO2	i	i	?	i	19	?
COc1ccc(OCC(=O)Nc2ccccc2OC(F)F)cc1	i	i	i	?	9.6	nt
COCCn1c(=O)[nH]c2cc(C(=O)N3CCN(c4cccc(C(F)(F)F)c4)CC3)ccc2c1=O	i	i	?	?	i	11.7µM
Cc1ccc2c(CC(=O)NNC(=O)c3ccccc3O)coc2c1	i	nt	i	?	nt	?
CCCNC(=O)COC(=O)c1ccccc1OCC(=O)Nc1ccc(Br)cc1	i	i	i	i	i	i
CCNCC(=O)N1c2ccccc2CCc2ccc(NC(=O)OC(C)C)cc21	i	nt	12µM	?	i	i
CCC(=O)c1ccc(OCC(=O)OCC(=O)c2cc(C)n(C3CC3)c2C)cc1	i	nt	i	i	nt	i
O=c1c2ccccc2[nH]c(=S)n1Cc1ccccc1	i	nt	i	i	i	?
Cc1ccc(N2C(=O)/C(=C/N3CCN(C(=O)c4ccco4)CC3)C(=O)NC2=S)cc1C	-101	i	i	i	i	i
Cc1ccc(NS(=O)(=O)c2ccc(NC(=O)N3CCCCC3)cc2)cc1	?	i	?	?	i	1.5µM
COc1ccccc1CNC(=O)c1ccc2c(c1)N(Cc1cccc(C)c1)C(=O)c1ccccc1S2(=O)=O	i	nt	nt	nt	nt	nt
SMILES	HCMV antiviral	Shiga toxin inh	Pf growth 48h	HCV inhibitor	CHX counter	Pf growth 96h
Cc1cc(OCC(=O)Nc2ccccc2N2CCOCC2)c(C(C)C)cc1Cl	-66	nt	?	?	nt	?
O=C(Cn1nc2c(cc1=O)CCCC2)NCc1ccc(Cl)cc1	i	nt	nt	nt	nt	nt
CCCCN(CC)C(=O)c1nn(C)c2c1CSc1ccccc1-2	i	nt	nt	nt	nt	nt
CCn1cc(/C=N/NC(=O)c2cc3c(ccc4ccccc43)o2)c2ccccc21	i	i	i	?	i	i
Cc1cc(-c2ccccc2)n(-c2cc(N/N=C/c3ccccc3O)ncn2)n1	-96.2	i	13.1µM	?	i	i
Cc1ccc(SC(=O)c2c(C)noc2-c2cc(C)on2)cc1	i	i	i	i	i	i
Cc1cc2oc(=O)cc(CN(C)Cc3ccccc3Cl)c2cc1C	i	i	?	?	i	i
CC1CN(C(=O)CCC(=O)NCc2ccc(Cl)cc2)c2ccccc2S1 (stereo unspecified)	i	i	i	i	i	i
COc1ccc(OC)c(/C=N/NC(=O)c2ccc3nc[nH]c3c2)c1	i	i	i	i	i	i
Nc1ncc(Br)cc1S(=O)(=O)Nc1ccccc1F	i	i	i	i	i	?
COc1ccc(C(=O)NCCCN2CCCC2=O)cc1S(=O)(=O)N1CCOCC1	i	nt	nt	nt	nt	nt
